Measured values as given in PubChem BioAssay (NCI).
This is part of a sample that, as a whole, favours compounds with a hit. Of some 79,000 tested, about 15% had one in any assay. Activity calls are given as the source filed them. Rule as the data show it: active = growth inhibition above about 70%; inactive = the rest.

Legend:
[1] = NCI Yeast Anticancer Drug Screen. Data for the rad52 strain (AID 147);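 also: 0% = growth of vehicle-treated control cultures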; details: S. cerevisiae rad52 mutant growth inhibition, active compounds read high
In short: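 Compounds are applied to a genetically defined yeast strain lacking normal DNA damage repair, and inhibition of growth is expressed relative to cultures given vehicle only.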

[2] = NCI Yeast Anticancer Drug Screen. Data for the wt1 strain (AID 149);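 also: 0% = growth of vehicle-treated wt1 cultures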; details: S. cerevisiae wt1 strain (SPY 50644) growth inhibition, active compounds read high
In short: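 Vehicle-normalised growth inhibition; strain wt1; compound exposure.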

[3] = NCI Yeast Anticancer Drug Screen. Data for the rad50EPP+ strain (AID 151);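 also: 0% = growth of vehicle-treated control cultures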; details: S. cerevisiae rad50 mutant strain, active compounds read high
In short: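 Compounds were applied to the rad50EPP+ yeast strain, which bears a defined DNA repair alteration, and growth inhibition was determined relative to vehicle-treated cultures.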

[4] = NCI Yeast Anticancer Drug Screen. Data for the mgt1 strain (AID 153); details: S. cerevisiae mgt1 mutant growth inhibition, active compounds read high
In short: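 Strain: mgt1 yeast, one of a set carrying defined DNA damage repair or cell cycle control alterations. Compound-treated growth compared with vehicle.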

[5] = NCI Yeast Anticancer Drug Screen. Data for the rad50 strain (AID 155);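 also: 0% = growth of vehicle-only cultures of the same strain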; details: S. cerevisiae rad50 strain growth inhibition, active compounds read high
In short: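 A DNA repair-deficient yeast mutant serves as the test organism; compound-induced growth inhibition is calculated against vehicle-treated cells.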

[6] = NCI Yeast Anticancer Drug Screen. Data for the mec2-1 strain (AID 157); details: S. cerevisiae mec2-1 strain, active compounds read high
In short: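 Strain: mec2-1 (DNA repair/cell cycle alteration). Compound exposure, then growth measured; inhibition expressed relative to vehicle.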

[7] = NCI Yeast Anticancer Drug Screen. Data for the rad14 strain (AID 159);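 also: 0% = growth of vehicle-treated control cultures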; details: S. cerevisiae rad14 strain growth inhibition, active compounds read high
In short: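 Vehicle-treated cultures served as the baseline for growth inhibition of a DNA repair-mutant yeast strain exposed to each compound.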

[8] = NCI Yeast Anticancer Drug Screen. Data for the sgs1 mgt1 strain (AID 161);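 also: 0% = growth of cultures given vehicle only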; details: S. cerevisiae sgs1 mgt1 strain, active compounds read high
In short: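 Genetically altered yeast, compound exposure, growth inhibition relative to vehicle.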

[9] = NCI Yeast Anticancer Drug Screen. Data for the CLN2oe strain (AID 163);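 also: 0% = growth of vehicle-only control cultures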; details: S. cerevisiae CLN2oe strain, active compounds read high
In short: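 Growth of a genetically modified yeast strain is measured after compound exposure and compared with cultures given vehicle alone.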

[10] = NCI Yeast Anticancer Drug Screen. Data for the cln2 rad14 strain (AID 165);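 also: 0% = growth equal to vehicle treated cultures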; details: S. cerevisiae cln2 rad14 strain, active compounds read high
In short: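 Compounds are applied to the cln2 rad14 yeast strain, and growth is then compared with that of vehicle-treated cultures to give inhibition.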

[11] = NCI Yeast Anticancer Drug Screen. Data for the bub3 strain (AID 167); details: S. cerevisiae bub3 mutant strain, active compounds read high
In short: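 Inhibition values come from growth of compound-treated mutant yeast normalised to vehicle-treated controls.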

[12] = NCI Yeast Anticancer Drug Screen. Data for the wt2 strain (AID 169);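 also: 0% = growth of vehicle-treated yeast cultures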; details: S. cerevisiae wt2 strain growth inhibition, active compounds read high
In short: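 This strain belongs to a panel of yeast strains with defined genetic alterations in DNA damage repair or cell cycle control. Compounds are applied, and growth inhibition is measured against vehicle-treated cultures.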

[13] = NCI Yeast Anticancer Drug Screen. Data for the sgs1 strain (AID 173);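 also: 0% = growth of vehicle-only control cultures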; details: S. cerevisiae sgs1 mutant, active compounds read high
In short: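 Growth of a yeast strain bearing a defined genetic alteration is measured after compound treatment. Inhibition is expressed relative to vehicle-only controls.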

[14] = NCI Yeast Anticancer Drug Screen. Data for the mlh1 rad18 strain (AID 175); details: S. cerevisiae mlh1 rad18 strain growth inhibition, active compounds read high
In short: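 Read-out is yeast growth inhibition, calculated against vehicle-only controls. The compound was applied to a strain engineered with DNA damage repair alterations.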

[15] = NCI Yeast Anticancer Drug Screen. Data for the rad18 strain (AID 177); details: S. cerevisiae rad18 mutant growth inhibition, active compounds read high
In short: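 Growth of the mutant yeast strain after compound exposure, normalised to vehicle-only cultures.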

[16] = at 5.0 µM (retest, dose inferred, filed as 0.5)
[17] = at 50.0 µM (retest, dose inferred, filed as 5.0)

Measured: growth inhibition

NC(=S)N/N=C1\c2ccccc2CCC1CCC1(O)CCc2ccccc2C1=O (stereo unspecified)
inactive: [1]; at 1.2 µM 43% | [1]; at 3.7 µM 47% | [1]; at 11.0 µM 55% | [2]; at 1.2 µM 21% | [2]; at 3.7 µM 24% | [2]; at 11.0 µM 19% | [2]; at 33.0 µM 44% | [3]; at 1.2 µM 36% | [3]; at 3.7 µM 23% | [3]; at 11.0 µM 17% | [3]; at 33.0 µM 23% | [3]; at 100.0 µM 10% | [4]; at 1.2 µM 21% | [4]; at 3.7 µM 18% | [4]; at 11.0 µM 48% | [5]; at 1.2 µM 35% | [5]; at 3.7 µM 19% | [5]; [16] 2% | [5]; at 11.0 µM 49% | [5]; [17] 52% | [6]; at 1.2 µM 5% | [6]; at 3.7 µM 13% | [6]; [16] -1% | [6]; at 11.0 µM 16% | [6]; at 33.0 µM 50% | [6]; [17] 55% | [7]; at 1.2 µM 2% | [7]; at 3.7 µM 7% | [7]; at 11.0 µM 47% | [8]; [16] 10% | [9]; at 1.2 µM 38% | [9]; at 3.7 µM 36% | [9]; at 11.0 µM 42% | [9]; at 33.0 µM 64% | [10]; [16] 18% | [11]; at 1.2 µM 20% | [11]; at 3.7 µM 13% | [11]; [16] 17% | [11]; at 11.0 µM 34% | [11]; at 50.0 µM 46.1% | [12]; at 1.2 µM -8% | [12]; at 3.7 µM -7% | [12]; at 11.0 µM 13% | [12]; at 33.0 µM 62% | [13]; at 1.2 µM 34% | [13]; at 3.7 µM 34% | [13]; at 11.0 µM 63% | [14]; [16] 0% | [15]; at 1.2 µM 52% | [15]; at 3.7 µM 50% | [15]; at 11.0 µM 63%
active: [1]; at 33.0 µM 86% | [1]; at 100.0 µM 85% | [2]; at 100.0 µM 80% | [4]; at 33.0 µM 82% | [4]; at 100.0 µM 84% | [5]; at 33.0 µM 84% | [5]; at 50.0 µM 86.8% | [5]; at 100.0 µM 78% | [6]; at 50.0 µM 88.2% | [6]; at 100.0 µM 81% | [7]; at 33.0 µM 82% | [7]; at 100.0 µM 86% | [8]; [17] 88% | [8]; at 50.0 µM 92.5% | [9]; at 100.0 µM 82% | [10]; [17] 81% | [10]; at 50.0 µM 89.7% | [11]; at 33.0 µM 84% | [11]; [17] 83% | [11]; at 100.0 µM 85% | [12]; at 100.0 µM 83% | [13]; at 33.0 µM 82% | [13]; at 100.0 µM 84% | [14]; [17] 83% | [14]; at 50.0 µM 93.3% | [15]; at 33.0 µM 86% | [15]; at 100.0 µM 81%

CCN(CC)C(=S)SC(=S)N(CC)CC
inactive: [1]; at 1.2 µM -33% | [1]; at 3.7 µM -17% | [1]; at 11.0 µM 27% | [2]; at 1.2 µM -25% | [2]; at 3.7 µM -16% | [2]; at 11.0 µM 28% | [3]; at 1.2 µM -1% | [3]; at 3.7 µM 7% | [3]; at 11.0 µM 37% | [4]; at 1.2 µM -42% | [4]; at 3.7 µM -43% | [4]; at 11.0 µM 16% | [5]; at 1.2 µM -15% | [5]; at 3.7 µM 15% | [5]; [16] 10% | [5]; at 11.0 µM 29% | [5]; [17] 46% | [6]; at 1.2 µM -34% | [6]; at 3.7 µM -10% | [6]; [16] 6% | [6]; at 11.0 µM 32% | [6]; [17] 48% | [7]; at 1.2 µM -31% | [7]; at 3.7 µM -4% | [7]; at 11.0 µM 34% | [8]; [16] -9% | [9]; at 1.2 µM 0% | [9]; at 3.7 µM -8% | [9]; at 11.0 µM 18% | [9]; at 33.0 µM 63% | [10]; [16] -15% | [10]; [17] 18% | [10]; at 50.0 µM 40.2% | [11]; at 1.2 µM -25% | [11]; at 3.7 µM -21% | [11]; [16] 0% | [11]; at 11.0 µM -22% | [11]; at 33.0 µM 27% | [11]; [17] 58% | [12]; at 1.2 µM -21% | [12]; at 3.7 µM 32% | [12]; at 11.0 µM 60% | [13]; at 1.2 µM -43% | [13]; at 3.7 µM -18% | [13]; at 11.0 µM 44% | [14]; [16] 14% | [15]; at 1.2 µM -26% | [15]; at 3.7 µM 6% | [15]; at 11.0 µM 53%
active: [1]; at 33.0 µM 96% | [1]; at 100.0 µM 98% | [2]; at 33.0 µM 92% | [2]; at 100.0 µM 99% | [3]; at 33.0 µM 91% | [3]; at 100.0 µM 99% | [4]; at 33.0 µM 95% | [4]; at 100.0 µM 98% | [5]; at 33.0 µM 79% | [5]; at 50.0 µM 90% | [5]; at 100.0 µM 97% | [6]; at 33.0 µM 97% | [6]; at 50.0 µM 93.7% | [6]; at 100.0 µM 97% | [7]; at 33.0 µM 99% | [7]; at 100.0 µM 98% | [8]; [17] 87% | [8]; at 50.0 µM 92.8% | [9]; at 100.0 µM 98% | [11]; at 50.0 µM 91.4% | [11]; at 100.0 µM 97% | [12]; at 33.0 µM 98% | [12]; at 100.0 µM 99% | [13]; at 33.0 µM 90% | [13]; at 100.0 µM 98% | [14]; [17] 73% | [14]; at 50.0 µM 92% | [15]; at 33.0 µM 95% | [15]; at 100.0 µM 98%
